The list is a sample of the results.
aSyn UTR act – Activators via SNCA 5'UTR binding, MLPCN; alpha-synuclein 5'UTR reporter, activators screen; actives 7.1% (n = 300,000); AID 1814, 2009; activity score, % (tested at 7.5 µM), hits read low; in the data active means activity score below about -60%
Numbers stand for hits; i = inactive.

SMILES | aSyn UTR act
O=C(/C=C/Nc1cccc([N+](=O)[O-])c1)c1ccco1 | -282.7
N#Cc1cc2c(nc1SCC(=O)N1CCOCC1)CCCCC2 | -64.6
O=C(COc1ccccc1)Nc1ccc(-c2nnc(-c3ccco3)o2)cc1 | -83.9
Cn1cccc1-c1cc(C(=O)N/N=C/c2cc(Br)ccc2O)[nH]n1 | i
O=C(CSc1nnc(NC2CCCCC2)s1)Nc1ccc2c(c1)C(=O)c1ccccc1C2=O | -121
S=C(c1ccc(-c2ccccc2Cl)o1)N1CCCCC1 | -169.9
N=C1N(/N=C/c2ccccc2)C(=Nc2ccccc2)C(=S)N1c1ccccc1 | -186
COc1ccc(N=Cc2c(O)c3ccccc3n2C(C)=O)cc1 | -131.5
CC(=O)c1ccc(Nc2nc(-c3cccnc3)cs2)cc1 | -130
CCn1c2ccccc2c2cc(NC(=O)CSc3nnc(-c4cccc(F)c4)o3)ccc21 | -67.9
FCCCOc1ccc(-c2nccc(-c3ccccn3)n2)cc1 | -63
Cc1cccc2c1cnn2C(=O)Nc1ccccc1Br | -125
O=C(Nc1ccc2c(c1)OCCO2)c1ccc(Cl)c([N+](=O)[O-])c1 | -104.5
Cc1csc(NC(=O)c2ccc(Cl)cc2[N+](=O)[O-])n1 | -92
Cn1nccc1C(=O)Nc1ccc2c(c1)OCO2 | -115
Cc1ccc(Nc2nc(N)nc(CSC(=S)N3CCOCC3)n2)c(C)c1 | -93
COc1ccc(C(=O)Nc2ccc(/C(C)=N/NC(=O)c3ccncc3)cc2)cc1 | -108
CCOC(=O)Cn1c(S(=O)(=O)Cc2ccccc2Cl)nc(-c2ccccc2)c1-c1ccccc1 | i
COc1ccccc1C(=O)N/N=C(\C)c1ccc(NC(=O)Cc2ccccc2)cc1 | -104
O=C(Nc1ccc2ccccc2c1)c1cnccn1 | -129.2
O=C(CSc1ccc(Cl)cc1)Nc1cc(-c2nc3ncccc3o2)ccc1Cl | -74
O=C(c1cnc2nc3ccccc3n2c1)c1cc(F)ccc1O | -78
CCSc1nnc(NC(=O)c2ccc3c(c2)OCO3)s1 | -94
N/C(=N\OC(=O)c1cccc2ccccc12)c1cccc([N+](=O)[O-])c1 | -123
C/C(=N\NC(=O)c1cccc(O)c1)c1ccc(NC(=O)Cc2ccccc2)cc1 | -85.0
SMILES | aSyn UTR act
Cc1cc(C(=O)COc2ncnc3sccc23)c(C)n1C | -124.6
COc1ccc(C(=O)Nc2cc(Cl)ccc2OC(=O)c2ccc(OC)cc2)cc1 | -158
O=C(Nc1ccccc1)C1=C[C@H](c2ccc(C(F)(F)F)cc2)C[C@H](OCCCCO)O1 | -91.2
Brc1ccc(C2=Nn3c(nnc3-c3n[nH]c4c3CCC4)SC2)cc1 | i
COc1ccc(/C=C2\SC(N3CCCCC3)=NC2=O)cc1 | -92
Cc1cc(NC(=O)c2ccccc2)c(Cl)cc1N | i
O=C(O)c1ccc(N/N=C/c2ccc(-c3cccc(Cl)c3)o2)cc1 | -113.7
Cc1cc(C)c2ccc(N)nc2c1O | i
O=c1c(/C=C(\O)c2ccc(F)cc2)nc2ccccc2n1-c1ccccc1 | -130
COc1cccc(-c2cc(C(=O)NCCCn3ccnc3)c3ccccc3n2)c1 | -69.9
CCc1ccc(C(=O)c2cc3ccc(O)cc3oc2=O)cc1 | -106.4
N#Cc1cccc(NCC(=O)Nc2ccc3c(c2)OCCO3)c1 | -68.7
Cc1cc(O)c(C(=O)/C=C/c2ccccc2Br)c(=O)o1 | -170.6
O=C(c1ccc(-c2ccccc2)cc1)N1CCN(c2ccccc2)CC1 | -70
C=CCNC(=O)N1CCCC(C(=O)c2cccc(OC(C)C)c2)C1 (configuration not stated) | -88.9
COc1cccc(N2CCN(c3ncccn3)CC2)c1 | -104
Cc1cc(NC(=S)NC(=O)CC(C)C)ccc1Br | -155
CCN(C(=O)CSc1cc(C)c2cccc(C)c2n1)C1CCS(=O)(=O)C1 (configuration not stated) | -80
O=S(=O)(Nc1ccc(-c2cn3ccsc3n2)cc1)c1ccc2c(c1)OCCO2 | -67.3
O=C1C2=C(c3ccccc31)[N+](=O)C1CCCCC1N2[O-] (configuration not stated) | -73
CC(=O)c1c(C)[nH]c(C(=O)Nc2ccc(C)c(C)c2)c1C | -88
C(=N\Nc1nc2ccccc2[nH]1)/c1ccccc1 | -175
CCNC(=S)N=Nc1c(O)[nH]c2ccc(C(C)C)cc12 | i
CCCCCCNC(=O)Nc1ccccc1 | -88
Cc1cccc(-c2nc(C#N)c(NC3CCCCC3)o2)c1 | -171
SMILES | aSyn UTR act
c1ccc(N2CCN(c3nc4ccccc4[nH]3)CC2)nc1 | -136
Fc1ccccc1-c1nc(-c2ccccc2)no1 | -97
O=C(Nc1ccc(C(=O)Oc2ccccc2)c(O)c1)c1ccco1 | -118.7
C/C(=N\NC(=O)c1ccccc1)c1ccc2c(c1)OCO2 | -117.6
Cc1ccc(NC(=O)OCc2cc(-c3ccccc3)on2)cc1 | -92.8
CC1(C)CC(N=c2cc(-c3ccccc3)oc3ccc(Cl)cc23)CC(C)(C)N1 | i
O=C(Nc1cccnc1)c1ccc(-c2ccc(Cl)cc2)o1 | -190
COc1ccc2nc(N3CCN(C(=O)C4COc5ccccc5O4)CC3)sc2c1 (configuration not stated) | -125
Cc1ccc(C(=O)Nc2ccc3cn[nH]c3c2)cc1S(=O)(=O)N1CCCCC1 | -111
CCOc1cc(CNCCc2ccc(S(N)(=O)=O)cc2)ccc1OCc1ccc(Cl)cc1 | i
Cc1cc(C)nc(NC(=O)/C=C/c2ccc(Cl)cc2Cl)c1 | -129

High-throughput results (PubChem)
